Laboratory results published in the supplement of paper PMC8728848.
Many of the other results were omitted from the sample, so the strongest signals are more common in it than they were.

Experiments:
Test in all cases: glycan array binding signal (z-score within array); higher = stronger binding
Details in all cases: glycan notation: IUPAC condensed, linker removed
[1] = biological target: Fuc(a1-2)Gal(b1-3)GalNAc(b1-3)Gal(a1-4)Gal(b1-4)Glc
Procedure, shortened: (§1)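 Glycan array data came from 3228 arrays in the Consortium for Functional Glycomics database, and only arrays with an available protein sequence were kept. Glycan names were put into IUPAC-condensed notation, and columns mapping to the same glycan were averaged. The binding signal is a within-array Z-score, averaged across arrays of one protein sequence run at different concentrations or buffers and across linkers. A negative Z-score can be read as non-binding.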

[2] = biological target: Fuc(a1-2)Gal(b1-3)GlcNAc(b1-2)Man(a1-3)[Fuc(a1-2)Gal(b1-3)GlcNAc(b1-2)Man(a1-6)]Man(b1-4)GlcNAc(b1-4)[Fuc(a1-6)]GlcNAc
Procedure, shortened: as §1

[3] = biological target: Fuc(a1-2)Gal(b1-3)[Fuc(a1-4)]GlcNAc
Procedure, shortened: as §1

Fuc(a1-2)Gal6S(b1-4)Glc = biological target: Fuc(a1-2)Gal6S(b1-4)Glc
Procedure, shortened: as §1

Fuc(a1-4)GlcNAc = biological target: Fuc(a1-4)GlcNAc
Procedure, shortened: as §1

Fuc(b1-3)GlcNAc = biological target: Fuc(b1-3)GlcNAc
Procedure, shortened: as §1

[4] = biological target: Gal(a1-3)Gal(b1-4)GlcNAc(b1-2)Man
Procedure, shortened: as §1

[5] = biological target: Gal(a1-3)Gal(b1-4)GlcNAc(b1-3)GalNAc
Procedure, shortened: as §1

[6] = biological target: Gal(a1-4)Gal(b1-4)GlcNAc(b1-3)Gal(b1-4)Glc
Procedure, shortened: as §1

Gal(b1-3)GalNAc(b1-3)Gal = biological target: Gal(b1-3)GalNAc(b1-3)Gal
Procedure, shortened: as §1

[7] = biological target: Gal(b1-3)GlcNAc(b1-2)Man(a1-3)[Gal(b1-3)GlcNAc(b1-2)Man(a1-6)]Man(b1-4)GlcNAc(b1-4)[Fuc(a1-6)]GlcNAc
Procedure, shortened: as §1

[8] = biological target: Gal(b1-3)[Fuc(a1-4)]GlcNAc(b1-2)Man
Procedure, shortened: as §1

[9] = biological target: Gal(b1-4)GlcNAc(b1-2)Man(a1-3)[Gal(b1-4)GlcNAc(b1-2)Man(a1-6)]Man(b1-4)GlcNAc(b1-4)[Fuc(a1-6)]GlcNAc
Procedure, shortened: as §1

[10] = biological target: Gal(b1-4)GlcNAc(b1-2)Man(a1-3)[Gal(b1-4)GlcNAc(b1-2)Man(a1-6)][Gal(b1-4)GlcNAc(b1-4)]Man(b1-4)GlcNAc(b1-4)[Fuc(a1-6)]GlcNAc
Procedure, shortened: as §1

[11] = biological target: Gal(b1-4)GlcNAc(b1-2)Man(a1-6)Man(b1-4)GlcNAc(b1-4)GlcNAc
Procedure, shortened: as §1

[12] = biological target: Gal(b1-4)GlcNAc(b1-2)[Gal(b1-4)GlcNAc(b1-6)]Man(a1-6)[Gal(b1-4)GlcNAc(b1-2)Man(a1-3)]Man(b1-4)GlcNAc(b1-4)[Fuc(a1-6)]GlcNAc
Procedure, shortened: as §1

[13] = biological target: Gal(b1-4)GlcNAc(b1-3)Gal(b1-3)GalNAc
Procedure, shortened: as §1

[14] = biological target: Gal(b1-4)GlcNAc(b1-3)Gal(b1-4)GlcNAc
Procedure, shortened: as §1

[15] = biological target: Gal(b1-4)GlcNAc(b1-3)Gal(b1-4)GlcNAc(b1-2)Man(a1-3)[Gal(b1-4)GlcNAc(b1-3)Gal(b1-4)GlcNAc(b1-2)Man(a1-6)]Man(b1-4)GlcNAc(b1-4)[Fuc(a1-6)]GlcNAc
Procedure, shortened: as §1

[16] = biological target: Gal(b1-4)GlcNAc(b1-3)Gal(b1-4)GlcNAc(b1-3)Gal(b1-4)GlcNAc(b1-2)Man(a1-3)[Gal(b1-4)GlcNAc(b1-3)Gal(b1-4)GlcNAc(b1-3)Gal(b1-4)GlcNAc(b1-2)Man(a1-6)]Man(b1-4)GlcNAc(b1-4)[Fuc(a1-6)]GlcNAc
Procedure, shortened: as §1

[17] = biological target: Gal(b1-4)GlcNAc(b1-3)Gal(b1-4)GlcNAc(b1-3)Gal(b1-4)GlcNAc(b1-3)Gal(b1-4)GlcNAc(b1-2)Man(a1-3)[Gal(b1-4)GlcNAc(b1-3)Gal(b1-4)GlcNAc(b1-3)Gal(b1-4)GlcNAc(b1-3)Gal(b1-4)GlcNAc(b1-2)Man(a1-6)]Man(b1-4)GlcNAc(b1-4)[Fuc(a1-6)]GlcNAc
Procedure, shortened: as §1

[18] = biological target: Gal(b1-4)GlcNAc(b1-3)Gal(b1-4)GlcNAc(b1-3)Gal(b1-4)GlcNAc(b1-3)Gal(b1-4)GlcNAc(b1-3)Gal(b1-4)GlcNAc(b1-2)Man(a1-3)[Gal(b1-4)GlcNAc(b1-3)Gal(b1-4)GlcNAc(b1-3)Gal(b1-4)GlcNAc(b1-3)Gal(b1-4)GlcNAc(b1-3)Gal(b1-4)GlcNAc(b1-2)Man(a1-6)]Man(b1-4)GlcNAc(b1-4)[Fuc(a1-6)]GlcNAc
Procedure, shortened: as §1

[19] = biological target: Gal(b1-4)GlcNAc(b1-3)Gal(b1-4)GlcNAc(b1-6)[Gal(b1-3)]GalNAc
Procedure, shortened: as §1

Gal6S(b1-3)GlcNAc6S = biological target: Gal6S(b1-3)GlcNAc6S
Procedure, shortened: as §1

Gal6S(b1-4)Glc6S = biological target: Gal6S(b1-4)Glc6S
Procedure, shortened: as §1

GalNAc4S6S(b1-4)GlcNAc = biological target: GalNAc4S6S(b1-4)GlcNAc
Procedure, shortened: as §1

[20] = biological target: GlcNAc(a1-3)Gal(b1-4)GlcNAc
Procedure, shortened: as §1

[21] = biological target: GlcNAc(b1-2)[GlcNAc(b1-6)]Man(a1-6)[GlcNAc(b1-2)Man(a1-3)]Man(b1-4)GlcNAc(b1-4)[Fuc(a1-6)]GlcNAc
Procedure, shortened: as §1

[22] = biological target: GlcNAc(b1-3)Gal(b1-4)GlcNAc(b1-2)Man(a1-3)[GlcNAc(b1-3)Gal(b1-4)GlcNAc(b1-2)Man(a1-6)]Man(b1-4)GlcNAc(b1-4)GlcNAc
Procedure, shortened: as §1

[23] = biological target: GlcNAc(b1-3)Gal(b1-4)GlcNAc(b1-3)Gal(b1-4)GlcNAc(b1-2)Man(a1-3)[GlcNAc(b1-3)Gal(b1-4)GlcNAc(b1-3)Gal(b1-4)GlcNAc(b1-2)Man(a1-6)]Man(b1-4)GlcNAc(b1-4)[Fuc(a1-6)]GlcNAc
Procedure, shortened: as §1

Kdn(a2-3)Gal(b1-3)GalNAc = biological target: Kdn(a2-3)Gal(b1-3)GalNAc
Procedure, shortened: as §1

[24] = biological target: Man(a1-3)[Man(a1-6)]Man(b1-4)GlcNAc(b1-4)[Fuc(a1-6)]GlcNAc
Procedure, shortened: as §1

[25] = biological target: Neu5Ac(a2-3)Gal(b1-3)GlcNAc(b1-2)[Neu5Ac(a2-3)Gal(b1-3)GlcNAc(b1-4)]Man(a1-6)[Neu5Ac(a2-3)Gal(b1-3)GlcNAc(b1-2)Man(a1-3)]Man(b1-4)GlcNAc(b1-4)GlcNAc
Procedure, shortened: as §1

[26] = biological target: Neu5Ac(a2-3)Gal(b1-3)GlcNAc6S
Procedure, shortened: as §1

[27] = biological target: Neu5Ac(a2-3)Gal(b1-4)GlcNAc(b1-2)Man(a1-3)[Neu5Ac(a2-3)Gal(b1-4)GlcNAc(b1-2)Man(a1-6)]Man(b1-4)GlcNAc(b1-4)[Fuc(a1-6)]GlcNAc
Procedure, shortened: as §1

[28] = biological target: Neu5Ac(a2-6)Gal(b1-4)GlcNAc(b1-2)Man(a1-3)[Neu5Ac(a2-3)Gal(b1-4)GlcNAc(b1-2)Man(a1-6)]Man(b1-4)GlcNAc(b1-4)GlcNAc
Procedure, shortened: as §1

[29] = biological target: Neu5Ac(a2-6)Gal(b1-4)GlcNAc(b1-2)Man(a1-3)[Neu5Ac(a2-6)Gal(b1-4)GlcNAc(b1-2)Man(a1-6)]Man(b1-4)GlcNAc(b1-4)[Fuc(a1-6)]GlcNAc
Procedure, shortened: as §1

[30] = biological target: Neu5Ac(a2-6)Gal(b1-4)GlcNAc(b1-6)[Gal(b1-3)GlcNAc(b1-3)]Gal(b1-4)Glc
Procedure, shortened: as §1

[31] = biological target: Neu5Ac(a2-8)Neu5Ac(a2-8)Neu5Ac(a2-3)[GalNAc(b1-4)]Gal(b1-4)Glc
Procedure, shortened: as §1

Neu5Ac(b2-6)GalNAc = biological target: Neu5Ac(b2-6)GalNAc
Procedure, shortened: as §1

B1: BTL (Bryothamnion triquetrum) (protein)
chain: ADPICGSSGYSCTTPAILTPKSPGSFPSGYSKVIVTGVGGSYSVYIHRPDGFKVYKASEGGCASFGSYSGGGNSEVGKYGSGGTVVAVACK
glycan array binding signal (z-score) [1]: -0.262 | glycan array binding signal (z-score) [2]: 2.75 | glycan array binding signal (z-score) [3]: -0.245 | glycan array binding signal (z-score) (Fuc(a1-2)Gal6S(b1-4)Glc): -0.244 | glycan array binding signal (z-score) (Fuc(a1-4)GlcNAc): -0.199 | glycan array binding signal (z-score) (Fuc(b1-3)GlcNAc): -0.257 | glycan array binding signal (z-score) [4]: -0.311 | glycan array binding signal (z-score) [5]: -0.244 | glycan array binding signal (z-score) [6]: -0.208 | glycan array binding signal (z-score) (Gal(b1-3)GalNAc(b1-3)Gal): -0.22 | glycan array binding signal (z-score) [7]: 4.76 | glycan array binding signal (z-score) [8]: -0.111 | glycan array binding signal (z-score) [9]: 4.92 | glycan array binding signal (z-score) [10]: 0.352 | glycan array binding signal (z-score) [11]: -0.192 | glycan array binding signal (z-score) [12]: 6.49 | glycan array binding signal (z-score) [13]: -0.107 | glycan array binding signal (z-score) [14]: -0.27 | glycan array binding signal (z-score) [15]: 6.38 | glycan array binding signal (z-score) [16]: 5.89 | glycan array binding signal (z-score) [17]: 4.48 | glycan array binding signal (z-score) [18]: 4.45 | glycan array binding signal (z-score) [19]: -0.128 | glycan array binding signal (z-score) (Gal6S(b1-3)GlcNAc6S): -0.24 | glycan array binding signal (z-score) (Gal6S(b1-4)Glc6S): -0.18 | glycan array binding signal (z-score) (GalNAc4S6S(b1-4)GlcNAc): -0.129 | glycan array binding signal (z-score) [20]: -0.194 | glycan array binding signal (z-score) [21]: 4.85 | glycan array binding signal (z-score) [22]: -0.193 | glycan array binding signal (z-score) [23]: 4.09 | glycan array binding signal (z-score) (Kdn(a2-3)Gal(b1-3)GalNAc): -0.259 | glycan array binding signal (z-score) [24]: 4.2 | glycan array binding signal (z-score) [25]: -0.099 | glycan array binding signal (z-score) [26]: -0.24 | glycan array binding signal (z-score) [27]: 5.15 | glycan array binding signal (z-score) [28]: -0.249 | glycan array binding signal (z-score) [29]: 8.12 | glycan array binding signal (z-score) [30]: -0.204 | glycan array binding signal (z-score) [31]: -0.289 | glycan array binding signal (z-score) (Neu5Ac(b2-6)GalNAc): -0.274
